Reference: PubChem BioAssay (Tox21)
Inconclusive results are not listed. Values without a mark were called inactive. Active and inactive are the calls of the source. Calls follow the shape of the dose curve; as a rule, active = well fitted inhibition curve with a large enough effect in the repeat runs; inconclusive = weak or mixed curves; inactive = no such curve, though single readings can be large or run the other way.

These compounds were tested against Cytochrome P450 3A4 (Homo sapiens) (UniProt P08684) (assay: Cytochrome P450 Family 3 Subfamily A Member 4 (CYP3A4) small molecule antagonists: luciferase reporter qHTS assay (AID 1671201; also: nearly all actives have a fitted effect of over 50% in size)). Conditions: P450-Glo CYP3A4 enzyme, luciferin luminescence, 1 h; series mostly up to 115 µM; activity change, negative = inhibition: at the top concentration.
Outline: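 Proluciferin-to-luciferin conversion by CYP3A4, NADPH-regenerated, 1 h RT; luminescence read as RLU. Ketoconazole as control.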
% is scaled to controls: 0 for no effect and ±100 for the full control effect; potency is read from the fitted curve at half-maximal effect.

Cytochrome P450 3A4 (Homo sapiens), sequence (P08684 whole entry, looked up): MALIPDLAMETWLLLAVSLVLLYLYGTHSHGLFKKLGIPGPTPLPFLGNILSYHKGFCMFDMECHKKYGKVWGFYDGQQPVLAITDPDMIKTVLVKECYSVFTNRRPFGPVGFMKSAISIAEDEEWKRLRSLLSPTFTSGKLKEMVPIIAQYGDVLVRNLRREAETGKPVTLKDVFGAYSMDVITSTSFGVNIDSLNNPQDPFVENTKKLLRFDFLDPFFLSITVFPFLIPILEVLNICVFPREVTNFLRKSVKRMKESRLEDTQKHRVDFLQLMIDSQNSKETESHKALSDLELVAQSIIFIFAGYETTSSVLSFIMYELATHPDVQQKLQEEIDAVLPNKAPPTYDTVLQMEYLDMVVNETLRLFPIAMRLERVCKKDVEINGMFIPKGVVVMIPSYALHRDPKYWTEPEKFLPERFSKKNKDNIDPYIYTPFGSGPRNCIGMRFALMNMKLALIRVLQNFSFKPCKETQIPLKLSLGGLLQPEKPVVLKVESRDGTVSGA

| Compound | Potency | activity change, negative = inhibition |
| --- | --- | --- |
| Nc1ccccc1Nc1ccccc1 | 31.8 µM (active) |  |
| Cc1ccccc1CCO |  | 12.1% |
| c1ccc(CN(Cc2ccccc2)Cc2ccccc2)cc1 |  | 1.26% |
| N#Cc1ccc(CC(=O)c2cccc(C(F)(F)F)c2)cc1 |  | -21.4% |
| Cc1cc(N)n(-c2ccccc2)n1 |  | -26.6% |
| COc1cc(CNC(=O)CCCC/C=C/C(C)C)ccc1O | 12.3 µM (active) |  |
| COc1ccc(CN(CCN(C)C)c2ncccn2)cc1 |  | 7.52% [at 52.9 µM] |
| CC(C)C/C=C(\C=O)c1ccccc1 | 35.6 µM (active) |  |
| CC(CN=Cc1ccccc1O)N=Cc1ccccc1O (stereo not given) |  | -16.8% |
| Cc1ccc(S(=O)(=O)NC(=O)NC2CCCC2)cc1 |  | 13.6% [at 52.9 µM] |
| CC1(COc2ccc(CC3SC(=O)NC3=O)cc2)CCCCC1 (stereo not given) |  | 4.87% [at 52.9 µM] |
| COc1ccc(C(=O)c2ccc(C)cc2)c(O)c1 |  | -24.2% |
| Clc1nc2ccccc2nc1Cl |  | 0.0811% |
| CCc1ccc(C(=O)C(C)CN2CCCCC2)cc1 (stereo not given) |  | -14.5% [at 52.9 µM] |
| O=C(Cl)c1ccc(F)c(Cl)c1 |  | 50% |
| C[C@H]1C[C@H]2[C@@H]3CCC4=CC(=O)C=C[C@]4(C)[C@@]3(F)[C@@H](O)C[C@]2(C)[C@@]1(O)C(=O)COP(=O)(O)O |  | 1.22% |
| O=C(O)c1ccc2c(c1)nc(C(=O)NC1CCN(C3CC3)CC1)n2Cc1cc(-c2ccc(Cl)s2)on1 |  | 1.57% [at 23.6 µM] |
| O=C(O)c1cc(C(=O)O)cc([N+](=O)[O-])c1 |  | 35.4% |
| Cc1cc(SC2=C(O)C[C@@](CCc3ccc(N)cc3)(C(C)C)OC2=O)c(C(C)(C)C)cc1CO | 3.99 µM (active) |  |
| O=C(Nc1ccccc1)c1cc([N+](=O)[O-])ccc1Cl | 35.6 µM (active) |  |
| CCCCCC1CCC(=O)O1 (stereo not given) |  | 12.2% |
| C[C@H](CN1CCCC1)C(=O)c1ccc(C(F)(F)F)cc1 |  | 5.62% [at 52.9 µM] |
| Sc1nc(S)nc(S)n1 |  | 5.59% [at 52.9 µM] |
| Cc1cc(C)c(C)c(O)c1 |  | -2.17% |
| COc1ccc(/C=C/S(=O)(=O)NC(=O)c2ccc(C)cc2Cl)cc1 |  | 42% |
